Compound activity deposited in PubChem by several laboratories.
Compounds with a hit are over-represented: about 1.2% of the library has one in this group of screens.
LANA-H2B inh: blocks KSHV LANA binding to histone H2A/H2B | Q9QR71 | cell-free LANA-H2A/H2B peptide, fluorescence polarization | 320,000 compounds, 0.6% hits | inhibition, % (no concentration beside the values); in the data active = inhibition mostly above about 10%, no sharp cut-off; inactive = mostly below about 6.7%
HDAC3 inhib: human HDAC3 inhibition | recombinant HDAC3, fluorogenic peptide/trypsin coupled, fluorescence | inhibition, % at 8.3 µM | 320,000 compounds, 0.15% hits; in the data active = inhibition above about 26%, passing the limit was not always enough
Target sequence (O15379 whole entry, looked up): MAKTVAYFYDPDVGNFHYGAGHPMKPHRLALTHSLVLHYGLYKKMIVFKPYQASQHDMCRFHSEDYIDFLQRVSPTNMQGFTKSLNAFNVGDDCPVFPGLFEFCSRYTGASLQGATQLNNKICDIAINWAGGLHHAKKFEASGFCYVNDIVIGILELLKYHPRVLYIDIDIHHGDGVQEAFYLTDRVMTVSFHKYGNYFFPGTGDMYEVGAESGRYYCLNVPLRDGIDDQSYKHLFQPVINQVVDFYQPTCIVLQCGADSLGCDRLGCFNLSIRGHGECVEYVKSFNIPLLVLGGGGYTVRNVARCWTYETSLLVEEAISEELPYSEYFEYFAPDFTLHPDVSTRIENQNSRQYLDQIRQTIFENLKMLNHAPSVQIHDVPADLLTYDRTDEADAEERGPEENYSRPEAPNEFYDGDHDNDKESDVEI
HIF activator: HIF pathway transcriptional activation; U2OS HRE-luciferase reporter, luminescence; normalized: DMSO 0%, desferrioxamine 100%; activation, % at 7.5 µM (by protocol); 300,000 compounds, 0.32% hits; AID 1910;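 active = mean activation of at least 10% of the iron chelator positive control signal, with at least half of replicates also reaching 10%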
CR mimetic SO: yeast age-related superoxide inhibition as caloric restriction mimetic | S. cerevisiae aged cells, superoxide DHE fluorescence; active compounds read low | superoxide response (% of plate mean), % at 10 µM | 330,000 compounds, 0.18% hits | AID 2690;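 active = superoxide response under a set limit, about three screen SD below normal, cut at about 65% in these data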;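 note: yeast aged for seven days with compound at 30 °C before DHE staining; 100% = average MFI of all compound-treated wells on the plate with controls excluded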
* hit, by the source's call; . = no result given.

SMILES	LANA-H2B inh	HDAC3 inhib	HIF activator	CR mimetic SO
Cn1c(CC(=O)NNC(=O)c2cccnc2)nc2ccccc21	18.6*	4.8	.	94.4
Nc1ccc(-c2nc3c(ccc4ccccc43)[nH]2)cc1	0.7	-168.9	-5.0	100.4
CCOC(=O)CSc1nc2cc(OCC)ccc2cc1C#N	2.3	-0.7	4.1	91.4
O=C(CSc1nnnn1-c1cccc2ccccc12)Nc1ccc(N2CCOCC2)c(Cl)c1	15.2*	3.5	-0.2	88.3
CCN1CCN(C(=O)c2ccc(N3CC4CC(C3)c3cccc(=O)n3C4)c(NC(=O)c3cc(OC)cc(OC)c3)c2)CC1 (stereo unspecified)	5.7	-3.3	-0.9	123.6
COc1ccc(CN(CCO)CCO)cc1[N+](=O)[O-]	-0.1	-3.4	0.7	83.0
C=C(C)[C@@H]1CCC2(C(=O)O)CC[C@]3(C)[C@H](CC[C@@H]4[C@@]5(C)CCC(=O)C(C)(C)[C@@H]5CC[C@]43C)[C@@H]12 (stereo partly specified)	0.7	-2.5	-0.6	98.7
CCCC(=O)Nc1ccccc1NC(C)=O	18.1*	4.1	0.2	85.5
Cn1cccc1-c1cc(C(=O)N/N=C/c2cc(Br)ccc2O)[nH]n1	-7.9	-0.8	10.4*	104.0
COc1ccc(NC(=O)C2CCCN(c3nn4c(=O)cc(C)nc4s3)C2)c(OC)c1 (stereo unspecified)	10.9*	3.0	0.1	96.9
O=C(CSc1nccc(=O)[nH]1)Nc1ccc(Oc2ccccc2)cc1	0.6	1.1	-0.3	104.9
C/C(=N\NC(N)=S)C1=CCC2C3CC[C@H]4CC(O)CC[C@]4(C)C3CC[C@]12C (stereo partly specified)	-3.2	-3.7	-0.1	94.0
Oc1[nH]c2ccccc2c1C1=NCCCC1	21.1*	15.6	0.2	98.7
CCn1c(SCC(=O)Nc2nncs2)nnc1-c1ccco1	2.8	-5.6	33.9*	96.9
CC1CC1C(=O)OCC(=O)Nc1cc(S(=O)(=O)N2CCCCC2)ccc1Cl (stereo unspecified)	-0.7	-6.2	.	90.1
O=C(COC(=O)c1ccc2c(c1)OCO2)NC1CCCCC1	-3.3	2.4	.	104.8
COc1cccc(-c2noc(C3CCCN(C(=O)Cc4ccccc4)C3)n2)c1 (stereo unspecified)	10.6*	-4.1	.	124.9
O=C(CSc1nnc2ccccn12)NNC(=O)c1ccccc1F	-1.9	1.9	.	74.1
O=C(N/N=C/c1cc(Cl)ccc1O)c1ccccc1Br	3.2	5.7	10.4*	100.0
CCc1nnc(NC(=O)c2ccc(S(=O)(=O)N(CCOC)CCOC)cc2)o1	-0.8	-2.9	0.3	98.3
CCc1noc(C)c1C(=O)N1CCCC(CCC(=O)NCc2ccc(F)c(F)c2)C1 (stereo unspecified)	-4.6	-8.5	0.5	90.0
COc1ccc(CNC(=O)C2CCCN(c3nn4c(=O)cc(C)nc4s3)C2)cc1 (stereo unspecified)	5.9	7.9	-1.4	99.9
CC(C)=CCC/C(C)=C/CC/C(C)=N/O	11.8*	5.8	0.1	92.2
CCCCCn1nc(C(=O)N(CCOC)c2c(N)n(CCCC)c(=O)[nH]c2=O)c2ccccc2c1=O	0.1	5.8	0.0	91.2
Cc1ccc(CC(=O)Nc2nc3ccccc3s2)cc1	23.9*	3.8	4.5	108.5
SMILES	LANA-H2B inh	HDAC3 inhib	HIF activator	CR mimetic SO
Cc1nc2ccccc2c2c1C(=O)NC2=O	27.4*	-2.7	-0.3	142.0
O=C(CSc1ccc2ccccc2n1)N/N=C/c1ccccc1O	-5.4	7.3	-0.2	98.4
CC(=O)c1ccc(N(C(=O)c2csnn2)C(C(=O)NC(C)(C)C)c2cccs2)cc1 (stereo unspecified)	-0.7	-14.2	34.7*	75.5
Cc1nc2ccc(C(C(F)(F)F)(C(F)(F)F)C(F)(F)F)cc2[nH]1	-5.4	31.8*	-2.3	88.0
CN(C)c1ccc(/C=N/NC(=O)c2cc(-c3ccc4c(c3)OCO4)n[nH]2)cc1	-4.6	-10.1	2.8	106.8
COCCNC(=O)C(=O)NNC(=O)COc1ccc(OC)cc1	19.6*	-0.1	-0.6	102.0
CC(Oc1ccccc1)C(=O)Nc1c2c(nn1-c1ccccc1)CS(=O)(=O)C2 (stereo unspecified)	4.3	-2.8	-0.3	99.7
COc1ccc(O)c(/C=N/NC(=O)c2ccc(OCc3cccc(Br)c3)cc2)c1	2.4	-1.4	15.7*	79.5
CCOC(=O)C1(Cc2ccccc2)CCN(Cc2cnc(N3CCOCC3)s2)CC1	52.6*	1.1	0.0	105.7
C/C(CC(=O)Nc1ccc(F)cc1)=N\NC(=O)Cc1csc(N)n1	-5.9	3.8	0.3	64.4*
Cc1cc(C(=O)CSc2nnnn2C)c(C)n1-c1ccc2c(c1)OCCO2	0.2	0.9	3.3	91.1
CN(CC1COc2ccccc2O1)C(=O)CSc1nncs1 (stereo unspecified)	2.1	-5.5	.	79.7
Cc1cc(SCC(=O)N/N=C/c2ccccc2C(=O)O)c(C)cc1Br	-4.8	2.7	21.2*	99.3
COc1ccc(OCC(=O)NCCCNC(=O)COc2ccc(OC)cc2)cc1	11.0*	-0.6	.	92.5
Cc1c(C(=O)NCc2ccoc2)oc2ccc3c(c12)C(=O)CC(C)(C)O3	28.7*	5.3	3.0	81.0
COc1cc(Nc2ncnc(N)n2)cc(OC)c1OC	3.0	1.6	0.0	102.5
O=C(CSC1=NCCS1)c1ccc(Cl)cc1	-0.6	71.5*	1.1	103.6
CCOC(=O)C1=CC[C@]2(C)c3c(c4ccccc4n3C)C(=O)C1N2C	2.6	-1.1	.	106.9
Cc1n[nH]c(=O)c2c(NC(=O)CSc3nnc(-c4ccco4)n3C)oc(C)c12	92.4*	-1.7	.	96.7
COCCN(Cc1cc2cc(C)c(C)cc2nc1Cl)C(=O)N1CCOCC1	-0.7	1.1	-0.1	99.9
CCn1c(O)c(C2=NCCCC2)c2ccccc21	0.9	-2.7	0.0	94.3
CCCCN(CCCC)c1nc2ccccc2nc1C(C#N)C(=O)NCCCOC (stereo unspecified)	27.2*	-0.1	0.0	101.6
CN(C)S(=O)(=O)c1cccc(N=C2NN=C(c3ccccc3)CS2)c1	44.1*	9.5	.	76.6
COc1ccc(C)cc1NC(=O)CSc1nnc(-c2ccco2)n1Cc1ccco1	-2.3	2.4	-0.4	98.1
O=C(c1ccccc1F)N1CCN(c2ccccc2)CC1	-0.1	0.6	0.0	90.9
CCOC(=O)c1c(C)n(C)c2ccc(O)c(CN3CCN(C)CC3)c12	-1.6	-1.9	0.9	110.9
COc1ccccc1CNC(=O)COC(=O)/C=C/c1ccc2ccccc2n1	17.0*	0.0	.	134.1
CC(C(=O)Nc1ccc(C#N)cc1)N1CCN(C(=O)C2CC2)CC1 (stereo unspecified)	-1.0	-11.5	.	78.2
CCCOc1ccc(C(=O)N2CCN(Cc3ccc4c(c3)OCO4)CC2)cc1	4.7	5.3	-1.5	91.0
CCOc1ncccc1C(=O)Nc1cc2c(cc1Br)OCCO2	-1.9	4.9	.	98.2
